Tests used:
[1] = target: Tumor necrosis factor receptor superfamily member 10B (Homo sapiens) (UniProt O14763); assay: viability loss of caspase-8 NB7 cells with TRAIL – with/without TRAIL, luminescence panel, confirmation (AID 651596); settings: NB7 neuroblastoma + caspase-8, TRAIL sensitization, NB7 Caspase-8, with TRAIL, mean of runs, at 10 µM, stronger effect = higher value
[2] = as above; settings: NB7 neuroblastoma + caspase-8, without TRAIL, NB7 Caspase-8, without TRAIL, mean of runs, at 10 µM

Chain of Tumor necrosis factor receptor superfamily member 10B (Homo sapiens) (O14763 whole entry, looked up): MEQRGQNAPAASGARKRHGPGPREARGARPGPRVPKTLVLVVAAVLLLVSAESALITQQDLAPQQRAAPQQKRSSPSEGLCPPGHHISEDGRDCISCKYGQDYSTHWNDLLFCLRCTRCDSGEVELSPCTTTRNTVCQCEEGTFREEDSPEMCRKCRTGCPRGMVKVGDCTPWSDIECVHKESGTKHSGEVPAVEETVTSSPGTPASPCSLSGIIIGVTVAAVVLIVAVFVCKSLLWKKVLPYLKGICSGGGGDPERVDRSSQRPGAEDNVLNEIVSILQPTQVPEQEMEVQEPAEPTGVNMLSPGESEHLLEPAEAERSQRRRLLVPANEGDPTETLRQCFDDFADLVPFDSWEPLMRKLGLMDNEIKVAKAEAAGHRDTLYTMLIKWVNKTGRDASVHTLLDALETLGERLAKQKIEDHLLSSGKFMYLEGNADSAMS

Structure (SMILES)	activity [1] [%]	activity [2] [%]
CN(C)CCNC(=O)c1cccc(-c2cc(NC=O)c3ncc(-c4cccc(C(F)(F)F)c4)n3c2)c1	99.4	99.5
O=C(N/N=C/c1cccnc1)c1ccc2c(c1)OCCO2	76.2	67
COc1ccc2nc(N3C(=O)CNC3=S)sc2c1	51.8	49.4
Cc1cc(NC(=O)/C=C/c2ccccc2Cl)n(-c2nc3ccccc3[nH]2)n1	78.8	82.4
CC(C)OC(=O)Nc1ccc2c(c1)N(C(=O)N1CCN(C)CC1)c1ccccc1CC2	86.2	84.2
CCc1sc(C(=O)N2CCc3ccccc32)cc1C	46.1	44.7
COc1cc(/C=N/NC(=O)c2nnn(-c3nonc3N)c2C)ccc1OCc1ccc(Cl)cc1	39	20.6
CCOC(=O)c1ccc(NC(=O)c2nc[nH]c2C(=O)NCCNC(=O)c2[nH]cnc2C(=O)Nc2ccc(C(=O)OCC)cc2)cc1	99.4	99.5
O=C(c1ccc2c3n(nc2c1)-c1ccccc1CO3)N1CCCCC1	79.2	78.4
CC(C)c1onc(C(=O)N2CCN(C(c3ccccc3)c3ccccc3)CC2)c1[N+](=O)[O-]	98.1	93.9
CSc1nc(NCCN(C)C)c2sc3nc(-c4ccco4)c4c(c3c2n1)CCC4	80.2	98.5
Cc1ccc(S(=O)(=O)n2ccc3c(OCCOCCNCc4ccc(F)cc4)cccc32)cc1	15.8	26.4
O=C(CCl)N(c1ccccc1)c1c[nH]c2ccccc12	99.5	99
N=c1oc2cc(O)ccc2cc1C(=O)Nc1ccc(Cl)cc1	34.3	39.3
COc1ccc(-c2nc3ccccc3c(=O)[nH]2)cc1	73.8	77.5
COc1ccc(CC(=O)Nc2cccc(-c3nnc(-c4ccccc4)o3)c2)cc1OC	78.9	59.8
Cc1csc(C(C#N)C(=O)c2cc3ccccc3o2)n1 (stereo not given)	57.3	61.2
O=c1cc(C(Cl)(Cl)Cl)oc2c1ccc1ccccc12	62.7	65.3
COc1ccc(C2C(C(=O)N3CCN(c4ccccc4)CC3)c3ccccc3C(=O)N2C)cc1 (stereo not given)	69.5	66.3
Fc1cccc(CSc2nc3ccncc3[nH]2)c1	55.2	54.4
O=[N+]([O-])c1ccc(N2CCN(Cc3ccccc3)CC2)c2c1no[n+]2[O-]	99.2	99.1
COc1ccc(-c2cn3cc(C)ccc3n2)cc1OC	74.7	77
Cc1ccc(C(=O)Oc2ccc(C(=O)COC(=O)c3cnccn3)cc2)cc1	19.9	31.6
Cn1c(=N)n(CC(=O)c2ccccc2)c2ccccc21	70.7	74.4

Structure (SMILES)	activity [1] [%]	activity [2] [%]
O=C(NNC(=O)c1cc(OCC(F)(F)F)ccc1OCC(F)(F)F)c1cccc(C(F)(F)F)c1	50.6	44.2
CC(=O)c1ccc(NC(=O)Nc2ccccc2)cc1	65.2	68.3
COc1cccc(C=Cc2nccc3ccccc23)c1OC	69.2	67.1
CCN(c1ccccc1)S(=O)(=O)c1ccc(OC)c(NC(=O)c2cc(F)c(F)c(F)c2F)c1	63.3	87.5
Cc1ccc(NC(=O)c2ccc3c(c2)OCCO3)nc1	76.8	77.2
CCc1ccc(-c2cc(C(=O)N/N=C/c3c[nH]c4ccccc34)[nH]n2)cc1	41.6	52.2
Cc1occc1C(=O)O/N=C(\N)c1ccc(Cl)cc1	81.6	84.7
Cc1nc2cc(NC(=O)c3ccc(Br)s3)ccc2s1	71.4	63.1
Cc1scc(C(=O)N/N=C/c2ccsc2)c1C	58.1	63.5
CSc1nnc(NC(=O)c2nc(S(=O)(=O)Cc3ccccc3)ncc2Cl)s1	83.6	77.9
Nc1ncnc2c(C3OC(CO)C(O)C3O)c[nH]c12 (stereo not given)	95.2	98.7
CCOc1ccc(-c2c(C#N)c(N)nc3c2c(=O)n(C)c(=O)n3C)cc1OC	-4.4	-21.2
O=C(Cn1ncc(Cl)c(Cl)c1=O)NC(=O)NC1CCCCC1	99.3	99.3
CCOC(=O)c1sc(NC(=O)c2ccccc2)cc1C	59.1	54.5
Cn1c(N)c(C(=O)CCl)c(=O)n(Cc2ccccc2)c1=O	96	77.9
COc1ccc(C(=O)O/N=C(\N)Cc2ccc(Cl)cc2)cc1OC	99.3	95.8
CCOC(=O)c1cccc(N2C(N)=NC(N)=NC2(C)C)c1	52.6	69.5
COc1ccc(C(=O)N/N=C(/C)c2cccc(NC(=O)c3ccccc3F)c2)cc1	53.5	62.1
Cc1nc(-c2ccc(C(=O)Nc3ccccc3F)cc2)cs1	81.9	84.3
COc1ccccc1/C=C/C1(C(=O)NC2CCCC2)CC(=O)N1c1ccc(C)cc1 (stereo not given)	90.2	88.8
C/C(=N\NC(=O)c1ccc(O)cc1)c1cccc(NC(=O)c2ccc(Cl)cc2)c1	74.3	77.2
OC(c1ccccc1)(c1ccccc1)C1CCN(CCCOc2ccc3c(c2)CCCC3)CC1	38	48.9
c1ccc(/N=C2\N=C(Nc3ccccn3)c3ccccc32)nc1	40	48.8
COc1cccc(Cn2c(NCc3cccnc3)nc3c2c(=O)n(C)c(=O)n3C)c1	79.5	84.7

Structure (SMILES)	activity [1] [%]	activity [2] [%]
O=C(Nc1ccc(N2CCOCC2)c(F)c1)c1cccs1	48.5	63.3
CC(=O)n1cc(N(C(=O)CCl)c2ccccc2)c2ccccc21	99.6	99.8
Cn1c(=S)[nH]c2sc3c(c2c1=O)CCC(C(C)(C)C)C3 (stereo not given)	86.4	78
CC(C)(C)OC(=O)NCCCCCc1cn([C@@H](CO)C(=O)NCCCCCCCCCCC(=O)N2CCN(C(=O)OC(C)(C)C)CC2)nn1	61.7	42.1
CCOC(=O)CSc1nc2cc(OC)ccc2cc1C#N	74.7	80.4
Cc1ccc2nc(-c3sc4nc(C)ccc4c3N)[nH]c2c1	23.9	7.22
Cc1c(C)c2ccc(OCC(=O)Nc3nccs3)cc2oc1=O	58.4	57.8
O=C(Nc1ccc(O)cc1)c1ccc2c(c1)C(=O)N(Cc1ccccc1)C2=O	60.9	19.7
Cc1cc(N/N=C/c2ccccc2Cl)nc(NCc2ccccc2)n1	37.5	34.1
Cc1ccc(-c2csc(NC(=O)CSc3nnc4c(n3)[nH]c3ccccc34)n2)cc1	42.5	24.3
CCN1CCN(Cc2ccc(NC(=O)c3cc(NC(=O)c4cnnc5ccccc45)cc(OC)c3)cc2C(F)(F)F)CC1	55.2	93.9
S=c1[nH]ncn1/N=C/c1ccc(N2CCOCC2)cc1	62	59.8
COc1cc(NCCCCC(C)N)c2nccc(C)c2c1 (stereo not given)	38	45.6
CC(C)C(=O)Nc1ccc2nn(-c3ccccc3)nc2c1	52.4	55
C/C(=N\Nc1cccc2cccnc12)c1ccccn1	69.8	59.6
O=C(/C=C\Nc1ccccn1)c1ccc(Cl)cc1	77.2	63.3
O=C(NC(=S)Nc1ccccn1)c1ccc(-c2ccccc2)cc1	76.3	72.8
CCN1CCN(c2ccc(S(=O)(=O)N3CCCCC3)cc2NC(=O)c2ccc([N+](=O)[O-])o2)CC1	59.8	61.9
CCCCN(CC)CCCNC(=O)C1c2ccccc2C(=O)N(C)C1c1cn(C)c2ccccc12 (stereo not given)	71.8	69.7
COc1ccc(-c2sc3ccccc3c2-c2ccc(OCCN(C)C)cc2)cc1	52.4	73.6
Cc1cc(C(=O)Cn2nnc3ccccc3c2=O)c(C)n1Cc1cccs1	65.1	58.3
c1csc(-c2nnc(-c3ccc(N4CCOCC4)cc3)o2)c1	56.9	54.2
O=C(Nc1ccc(-c2cn3ccsc3n2)cc1)C1CC1	75.1	70.2
Cc1cccc(NC2=NC(C)(C)N=C(N)N2)c1	82.5	83.2

Structure (SMILES)	activity [1] [%]	activity [2] [%]
O=C(NCCOc1ccccc1)c1cccc2c1C(=O)c1ccc(Cl)cc1S2(=O)=O	35.6	54.2
Nc1c(C(=O)Nc2nc3ccccc3s2)sc2nc(-c3cccs3)ccc12	97.8	98.7
Nc1c2c(nc3sc4c(c13)CCCCC4)CCCCC2	48.1	47.8
Cc1ccc(Cn2ccsc2=NC(=O)CCl)cc1	99.2	99
CCOc1ccc(C(=O)Nc2cc(C)c3c(=O)oc4ccccc4c3n2)cc1	61.2	62.1
c1ccc2nc3c(nc2c1)[nH]c1ccccc13	45.7	44.5
C=C1CCc2c([nH]c3ccc(OCC(C)C)cc23)C1=O	91.8	99.2
Cc1ccc(-c2cn3c(=O)cc(C)[nH]c3n2)cc1	80.5	79.5
COc1cc2nc(N3CCN(c4cc(C)ccc4C)CC3)nc(N)c2cc1OC	56.7	88.7
CCOc1ccc2nc(-c3ccccc3)[nH]c2c1	81.2	76
C/C(=N\NC(=O)c1ccc(O)cc1)c1cccc(NC(=O)c2ccccc2C)c1	59.9	61.3
CC(=O)c1sc(NC(=O)c2ccc(C(C)(C)C)cc2)nc1C	30.1	35.9
C/C(=N\NC(=O)c1ccc(Cl)cc1)c1cccs1	80.1	81.4
Cc1ccc(-c2nnc(Nc3ccccc3)o2)cc1	59.7	54.5
Cc1nc2c(-c3ccccc3)cnn2c(N)c1-c1ccccc1	92.6	90.9
O=C(Nc1ccccn1)c1ccc(-c2ccccc2)cc1	87.6	88.4
COc1ccc(C(=O)Nc2ccc3ncccc3c2)cc1	87.7	85.3
COc1ccccc1OCCNC(=O)c1ccc2c(c1)OCCO2	41	45.9
CCCc1cc(C(=O)N/N=C/c2ccc(CC)s2)c2ccccc2n1	68.8	56.9
Cc1cc(-c2nc3cc(F)ccc3s2)ccc1N	74.5	68.6
O=C(NC1CCCCC1)C(c1cccnc1)N(C(=O)CCl)c1ccc(F)cc1 (stereo not given)	99.2	98.8
O=C(N/N=C/c1ccccc1)c1ccc2c(c1)OCO2	61.2	56.1
N#Cc1c(C#N)c(SSc2c(C#N)c(C#N)c(N)n2-c2ccccc2)n(-c2ccccc2)c1N	-0.075	72.1

Source: PubChem BioAssay
